Results filed as inconclusive are left out. Activity calls are given as the source filed them. Unless noted, calls come from the whole dose curve; as a rule, active = well fitted curve in the direction sought with a large enough effect; inconclusive = small, poorly fitted or top-dose-only effect, or another doubt; inactive = no such curve, though single readings can be large; an effect the other way counts as inactive or inconclusive.

Test system in the first assay: not listed separately
The assay is described as follows: MultiTox-Fluor Cytotoxicity Assay - LYMP1-001 - Live Cells (AID 947). Particulars: LYMP1-001 lymphoblastoid cells, live-cell protease fluorescence viability; series mostly up to 92.2 µM.
Regarding `CN(C)Cc1ccccc1`, the molecule was classed as inactive.
As for `O=C(O)CC(O)(CC(=O)O)C(=O)O`, the molecule was called inactive.
On the same count and under the same terms, the result for `CCCCCCCCCC(=O)O` reads “inactive”; that for `COC(C)=O`, “inactive”.
Consider `C=Cc1ccccc1`, for which the molecule was called inactive.

Test system in the next assay: not listed separately
The experiment in a line: Cell Viability - LYMP1-002 - Assay at 16 hr (AID 948). Particulars: LYMP1-002 lymphoblastoid cell viability; series mostly up to 92.2 µM. The method, boiled down: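 In this qHTS, lymphoblastoid LYMP1-002 cells (human) receive compounds for 16 hr at 37 C. Viability is taken from CellTiter-Glo ATP luminescence, and AC50 derives from standard Hill fits.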
As for `CN(C)Cc1ccccc1`, the call was inactive.
Still for that read-out and setting: the result for `O=C(O)CC(O)(CC(=O)O)C(=O)O` reads “inactive”.
Still for that read-out and setting: the result for `CCCCCCCCCC(=O)O` reads “inactive”; that for `COC(C)=O`, “inactive”.
The same measure, in the same setting: the same measure for `C=Cc1ccccc1`: “inactive”.

The target in the next assay is Pyruvate kinase PKM (Homo sapiens) (UniProt P14618). The assay is described as follows: qHTS Assay for Activators of Human Muscle Pyruvate Kinase (AID 954; active = well fitted curve in the direction sought with a large enough effect, not every such curve was filed as active). Particulars: purified human muscle pyruvate kinase, luciferase-coupled luminescence, 1 h; series mostly up to 57.5 µM. Put shortly: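 Purified human PKM2 (0.1 nM) with 0.5 mM PEP (Km) and 0.1 mM ADP in 50 mM imidazole pH 7.2, KCl, MgCl2, 1 h at room temperature; ATP formed read by coupled luciferase luminescence. Normalized to no-enzyme/110 uM thiadiazolimine inhibition; 0.3 nM enzyme column for activation.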
Sequence of Pyruvate kinase PKM (Homo sapiens) (P14618 whole entry, looked up): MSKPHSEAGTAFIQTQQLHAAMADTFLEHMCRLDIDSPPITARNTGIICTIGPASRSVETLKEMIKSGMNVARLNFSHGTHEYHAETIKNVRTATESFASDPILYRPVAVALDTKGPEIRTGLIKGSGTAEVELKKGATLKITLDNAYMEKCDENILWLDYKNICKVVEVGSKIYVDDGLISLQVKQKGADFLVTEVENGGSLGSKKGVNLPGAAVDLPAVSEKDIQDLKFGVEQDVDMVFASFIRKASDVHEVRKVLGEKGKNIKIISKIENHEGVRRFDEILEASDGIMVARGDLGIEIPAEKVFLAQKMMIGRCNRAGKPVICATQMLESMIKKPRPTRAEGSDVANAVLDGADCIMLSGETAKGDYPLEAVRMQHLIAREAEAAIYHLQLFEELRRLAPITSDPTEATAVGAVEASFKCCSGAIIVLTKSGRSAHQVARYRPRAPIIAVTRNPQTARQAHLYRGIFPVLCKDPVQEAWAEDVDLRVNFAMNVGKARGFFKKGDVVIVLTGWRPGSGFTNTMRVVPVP
Take `Cc1ccc(OC[C@H](O)[C@H](C)NC(C)C)c2c1CCC2`: the outcome was inactive.
On to `NCCCC(=O)O`, for which the molecule was called inactive.
Still for that read-out and setting: the same measure for `CN[C@H]1CC[C@@H](c2ccc(Cl)c(Cl)c2)c2ccccc21`: “inactive”.

Test system in a further assay: not listed separately
The assay is described as follows: MultiTox-Fluor Cytotoxicity Assay - LYMP1-002 - Live Cells (AID 955). The settings on record: LYMP1-002 lymphoblastoid live-cell protease fluorescence viability; series mostly up to 46.1 µM. The method, boiled down:
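Human lymphoblastoid LYMP1-002 cells, 2500/well in complete medium, rested 5 hr at 37 C, then exposed to compounds for 16 hr at 37 C. Live-cell protease cleavage of GF-AFC read by fluorescence (Ex/Em 405/510) after 60 min at room temperature; AC50 from Hill fits.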
On to `CN(C)Cc1ccccc1`, for which the outcome was inactive.
Same read-out and setting: the same measure for `O=C(O)CC(O)(CC(=O)O)C(=O)O`: “inactive”; for `CCCCCCCCCC(=O)O`: “inactive”; for `COC(C)=O`: “inactive”.
As for `C=Cc1ccccc1`, the result was inactive.

Test system in the next assay: not listed separately
The experiment in a line: MultiTox-Fluor Cytotoxicity Assay - LYMP1-002 - Dead Cells (AID 960). Note: nearly all actives have a fitted effect of over 60% in size. The settings on record: LYMP1-002 lymphoblastoid cells, dead-cell protease fluorescence; series mostly up to 46.1 µM. The method, boiled down:
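Human lymphoblastoid cells (LYMP1-002), 2500/well in complete medium, were exposed to compounds for 16 hr at 37 C. Dead-cell protease activity was read as bis-AAF-R110 fluorescence (Ex/Em 485/520), normalized to DMSO and 15 uM tetraoctylammonium bromide; AC50 from Hill fits.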
Consider `CN(C)Cc1ccccc1`, for which the molecule was called inactive.
For `O=C(O)CC(O)(CC(=O)O)C(=O)O`, the outcome was inactive.
Turning to `CCCCCCCCCC(=O)O`, the outcome was inactive.
The same measure, in the same setting: the result for `COC(C)=O` reads “inactive”; that for `C=Cc1ccccc1`, “inactive”.

Test system in another assay: not listed separately
The experiment in a line: MultiTox-Fluor Cytotoxicity Assay - LYMP1-003 - Dead Cells (AID 961). Note: nearly all actives have a fitted effect of over 70% in size. Particulars: LYMP1-003 lymphoblastoid cells, dead-cell protease fluorescence; series mostly up to 92.2 µM. The method, boiled down:
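LYMP1-003 human lymphoblastoid cells (2500/well) exposed to compound 16 h at 37 C in complete medium; dead-cell protease read with bis-AAF-R110 fluorescence (Ex/Em 485/520) after 60 min at room temperature. Normalized to DMSO and 15 uM tetraoctylammonium bromide; AC50 from Hill fit.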
As for `CN(C)Cc1ccccc1`, the call was inactive.
In the case of `O=C(O)CC(O)(CC(=O)O)C(=O)O`, the outcome was inactive.
Still for that read-out and setting: the result for `CCCCCCCCCC(=O)O` reads “inactive”; that for `COC(C)=O`, “inactive”.
The same measure, in the same setting: the result for `C=Cc1ccccc1` reads “inactive”.

Test system in the next assay: not listed separately
The experiment in a line: MultiTox-Fluor Cytotoxicity Assay - LYMP1-003 - Live Cells (AID 962).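 Note: cytotoxic hits lower the live-cell protease signal.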 Particulars: LYMP1-003 lymphoblastoid cells, MultiTox-Fluor live-cell protease fluorescence; series mostly up to 92.2 µM. The method, boiled down: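 LYMP1-003 human lymphoblastoid cells (2500/well) in complete medium were preincubated 5 hr at 37 C, then exposed to compounds for 16 hr at 37 C. Live-cell protease cleavage of GF-AFC read by fluorescence (Ex/Em 405/510); AC50 from Hill fits.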
As for `CN(C)Cc1ccccc1`, the molecule was classed as inactive.
The same measure, in the same setting: the result for `O=C(O)CC(O)(CC(=O)O)C(=O)O` reads “inactive”; that for `CCCCCCCCCC(=O)O`, “inactive”; that for `COC(C)=O`, “inactive”.
As to `C=Cc1ccccc1`, the molecule was called inactive.

Test system in another assay: not listed separately
The assay is described as follows: Cell Viability - LYMP1-003 - Assay at 24 hr (AID 963). The settings on record: LYMP1-003 lymphoblastoid cell viability; series mostly up to 92.2 µM. Put shortly: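 Human lymphoblastoid LYMP1-003 cells (2500/well) were rested 5 hr at 37 C, then exposed to compounds in complete medium for 24 hr at 37 C. Cellular ATP was quantified by CellTiter-Glo luminescence, and AC50 values came from Hill fits of concentration-response data.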
With `CN(C)Cc1ccccc1`, the molecule was called inactive.
In the case of `O=C(O)CC(O)(CC(=O)O)C(=O)O`, the molecule was classed as inactive.
Still for that read-out and setting: the result for `CCCCCCCCCC(=O)O` reads “inactive”; that for `COC(C)=O`, “inactive”.
The same measure, in the same setting: the same measure for `C=Cc1ccccc1`: “inactive”.

Test system in another assay: not listed separately
The assay is described as follows: Cell Viability - LYMP1-003 - Assay at 40 hr (AID 964). Note: nearly all actives have a fitted effect of over 60% in size. The settings on record: LYMP1-003 lymphoblastoid viability; series mostly up to 92.2 µM. The method, boiled down:
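Human lymphoblastoid LYMP1-003 cells, 2500/well in complete medium, rested 5 hr at 37 C, then exposed to compounds for 40 hr at 37 C. Viability read as intracellular ATP by CellTiter-Glo luminescence; AC50 from Hill fits of concentration-response data.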
As to `CN(C)Cc1ccccc1`, the molecule was classed as inactive.
For `O=C(O)CC(O)(CC(=O)O)C(=O)O`, the molecule was called inactive.
On the same count and under the same terms, the same measure for `CCCCCCCCCC(=O)O`: “inactive”.
`COC(C)=O`: the outcome was inactive.
As to `C=Cc1ccccc1`, the result was inactive.

Test system in another assay: not listed separately
The experiment in a line: Cell Viability - LYMP2-003 (AID 965).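 Note: cells exposed to compounds for 24 h before reading; nearly all actives have a fitted effect of over 50% in size.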 Particulars: LYMP2-003 lymphoblastoid cell viability; series mostly up to 92.2 µM. The method, boiled down: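 qHTS, human lymphoblastoid line, 2500 cells/well, complete medium. 24 h drug, 37 C. ATP-based luminescent readout; Hill-fit AC50.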
Consider `CN(C)Cc1ccccc1`, for which the result was inactive.
As for `O=C(O)CC(O)(CC(=O)O)C(=O)O`, the outcome was inactive.
Consider `CCCCCCCCCC(=O)O`, for which the outcome was inactive.
Turning to `COC(C)=O`, the call was inactive.
On to `C=Cc1ccccc1`, for which the outcome was inactive.

Test system in the next assay: not listed separately
The experiment in a line: Cell Viability - LYMP2-004 (AID 966). Note: nearly all actives have a fitted effect of over 65% in size. The settings on record: LYMP2-004 lymphoblastoid cell viability, qHTS; series mostly up to 92.2 µM. The method, boiled down: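 Human lymphoblastoid cells (2500/well) in complete medium were treated with compounds for 24 hr at 37 C, then intracellular ATP was measured by CellTiter-Glo luminescence. AC50 values came from Hill-equation fits of concentration-response data.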
For `CN(C)Cc1ccccc1`, the outcome was inactive.
On the same count and under the same terms, the same measure for `O=C(O)CC(O)(CC(=O)O)C(=O)O`: “inactive”.
On the same count and under the same terms, the same measure for `CCCCCCCCCC(=O)O`: “inactive”; for `COC(C)=O`: “inactive”; for `C=Cc1ccccc1`: “inactive”.
